Pf Dd2 inh = inhibitors of Plasmodium falciparum Dd2 growth; P. falciparum Dd2 growth, SYBR Green, 72 h; 4.3% of 120,000 active; AID 1347417; Potency, µM (top dose mostly 28.9 µM), for inactives: at the highest dose activity, negative = inhibition, usual class: inhibitors; active = well fitted inhibition curve with a large enough effect;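 note: plate controls were DMSO vehicle for no effect and reference drug for full effect; nearly all actives have a fitted effect of over 65% in size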
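Readout: SYBR Green fluorescence, 485 nm excitation, 535 nm emission, after ~16 h lysis at 37C. Before that, Dd2-infected red cells (2.5% hematocrit) grew 72 h with compound, 29 uM top final concentration.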
The depositor's hits bear a star; [ ] = dose if it differs, or a comment. The sample as a whole holds a higher share of hits than the screen did. Potency is the fitted concentration of half-maximal effect.

Screening CN1Cc2ncnc(NCCCO)c2CN(c2ccccc2)C1=O returned Pf Dd2 inh 27.9%[44.1 µM].
Cc1ccc(C(CC(=O)N2CCC(C)CC2)c2cn(C)c3ccccc23)cc1 (stereo not drawn) was read as Pf Dd2 inh -26.8%.
CC(Cc1ccncc1)Nc1nccc(-c2cnn(-c3ccccc3)c2)n1 (stereo not drawn) was read as Pf Dd2 inh 8.91µM*.
COC(=O)c1sccc1S(=O)(=O)N(CC(=O)Nc1ccc(C)cc1)c1ccccc1 was read as Pf Dd2 inh -17.4%.
O=C(Nc1cccc(NC(=O)c2ccccc2F)c1)c1ccccc1 was read as Pf Dd2 inh 25.1%.
Screening CN1C(=O)CCc2cc(NC(=O)Cc3ccccc3Cl)ccc21 returned Pf Dd2 inh -9.9%.
For O=C(O)c1cnc(NCc2ccccn2)nc1-c1ccncc1 the results were Pf Dd2 inh inactive.
For O=C(CCc1nc2cccnc2n1Cc1cccs1)Nc1cccc(Cl)c1 the results were Pf Dd2 inh 11.2µM*.
CCc1nnc([C@@H]2CC(F)(F)CN2C(=O)CCn2cc(C)cn2)o1 was read as Pf Dd2 inh 5.2%.
Cc1ccc(NC(=O)c2ccc(-c3cccc(Cl)c3C)o2)cc1 was read as Pf Dd2 inh 20.3%.
`Cc1ccc2oc([C@H]3CCN(Cc4ccc(C(F)(F)F)cc4)C3)nc2c1` gave Pf Dd2 inh inactive.
Screening Cc1cc(C(=O)NCC2(COc3ccccc3)C[C@@H](O)[C@@H](O)C2)n(C)n1 (stereo partly drawn) returned Pf Dd2 inh -5.7%[44.1 µM].
`CCCCC(=O)OC1=C(C(=O)c2ccccc2)N(CCC)S(=O)(=O)c2ccccc21` gave Pf Dd2 inh -23.5%.
CCOc1ccc(NC(=O)CN2CCN(Cc3ccccc3)S2(=O)=O)cc1 was read as Pf Dd2 inh 5.62µM*.
COCCCNC(=O)C1c2ccccc2C(=O)N(C2CCCCC2)C12CCCCC2 (stereo not drawn) was read as Pf Dd2 inh -3.8%.
Clc1ccccc1C1(c2ccnc(C3CC3)n2)CCNCC1 was read as Pf Dd2 inh 2.24µM*.
`CC(=O)C1=C(c2ccccc2)N(C(C)=O)n2c(nnc2C2CCCCC2)S1` gave Pf Dd2 inh 1.12µM*.
For CCC(=O)Nc1ccc([C@H]2OCC(=O)N(Cc3ccc(F)cc3)[C@@H]2CO)cc1 the results were Pf Dd2 inh 11.7%[44.1 µM].
Screening CCOc1ccccc1CNC(=O)c1ccc2c(c1)sc1nc(-c3cccc(OC)c3)cn12 returned Pf Dd2 inh 11.2µM*.
Cc1ccc(NC(=O)c2ccc3c(c2)N(C)C2CCCN2C3=O)cc1 (stereo not drawn) was read as Pf Dd2 inh inactive.
Cc1nn(C(=O)c2ccccc2)c(C)c1Sc1ccc(Cl)cc1 was read as Pf Dd2 inh 11.2µM*.
For Cc1ccc(NC2CCCN(C(=O)c3ccc(F)c(F)c3)C2)cc1C (stereo not drawn) the results were Pf Dd2 inh -8.2%.
For CCc1cc(=O)n(CC(=O)Nc2cc(C)ccc2OC)c(-c2ccccc2)n1 the results were Pf Dd2 inh inactive.
`CCOc1cc(C(=O)N2CCC(Cc3nc(-c4ccc(F)cc4)no3)CC2)cc(OCC)c1OCC` gave Pf Dd2 inh -12.6%.
Screening COc1cc2c(cc1OC)C(CNC(=O)CC(C)C)N(C(=O)NC(C)C)CC2 (stereo not drawn) returned Pf Dd2 inh inactive.
For COc1cc2c(cc1OC)C(COc1ccc3c(C)cc(=O)oc3c1)N(C(=O)c1cccc(OC)c1OC)CC2 (stereo not drawn) the results were Pf Dd2 inh 8.91µM*.
COC(=O)CNC(=O)c1nc(-c2ccc(Cl)nc2)c2cnccn12 was read as Pf Dd2 inh 10.2%.
Screening CCOC(=O)N1CCc2c(sc3c2c(=O)n(Cc2ccccc2)c(=O)n3Cc2cccc(Cl)c2)C1 returned Pf Dd2 inh 11.2µM*.
For CC(C)CCN(C1CCOCC1)C1CCN(C(=O)c2ccc(F)cc2)CC1 the results were Pf Dd2 inh inactive.
`O=C(NC1CCCCC1)[C@@H]1C[C@@H](O)CN1C1CCN(C(=O)c2ccoc2)CC1` gave Pf Dd2 inh -13.6%.
Screening CCn1ncc(C(=O)N2CCCn3ccnc3C2c2cnn(C)c2)c1C (stereo not drawn) returned Pf Dd2 inh 6.1%.
For Cc1ccc(NC(=O)c2c(C)oc3ccc(O)c(CN(C)Cc4ccccc4)c23)c(C)c1 the results were Pf Dd2 inh 1.26µM*.
`O=C(CN1CCSc2ccccc21)N1CCN(c2ccc(F)cc2)CC1` gave Pf Dd2 inh 2.5%.
CCn1c(=N)n(CC(O)COc2ccccc2)c2ccccc21 (stereo not drawn) was read as Pf Dd2 inh 7.08µM*.
N#Cc1cccc(C(=O)N2C[C@@H](Oc3cccnc3)C[C@H]2C(=O)N2CCOCC2)c1 was read as Pf Dd2 inh 20.6%.
`Cc1noc(C)c1Cn1cnc(-c2ccccc2)c1-c1ccc(CO)o1` gave Pf Dd2 inh -10.7%.
Screening NC(=O)c1ccc(CC2CCN(C(=O)c3cnccn3)CC2)cc1 returned Pf Dd2 inh 0.0%.
CCn1cc(S(=O)(=O)N2CCC(Cc3ncc(C)n3Cc3ccc(F)cc3)CC2)cn1 was read as Pf Dd2 inh -31.6%.
CCC(=O)Nc1cccc(OCC(=O)NCc2sc(C)nc2CC)c1 was read as Pf Dd2 inh -1.2%.
Screening Cc1cccc(C(=O)N2C(C(=O)NCc3ccccc3)COC23CCC(C)CC3)c1 (stereo not drawn) returned Pf Dd2 inh inactive.
For O=C(NCc1ccccc1)N1CCC2(CCCCO2)CC1 the results were Pf Dd2 inh -1.9%.
CCOc1cc(-c2nnc(SCC(=O)Nc3ccc(F)c(F)c3)nc2-c2ccc(OC)c(OCC)c2)ccc1OC was read as Pf Dd2 inh 15.4%.
O=C(Nc1ccccc1)O[C@@H]1CO[C@H]2[C@@H]1OC[C@@H]2n1nnnc1SCc1ccco1 was read as Pf Dd2 inh inactive.
Cc1noc2c(-c3cccnc3NCCCn3ccnc3)cc(-c3ccccc3)nc12 was read as Pf Dd2 inh 10µM*.
For Clc1ccc(-c2noc3ncnc(NCCCN4CCN(c5ccccc5)CC4)c23)cc1 the results were Pf Dd2 inh 11.2µM*.
`CC(C)C[C@@H]1N[C@H](C(=O)NCc2ccco2)Cc2cn(Cc3nccn3C)c3cccc1c23` gave Pf Dd2 inh -16.2%.
O=C1[C@@H]2C[C@@H](O)CN2C2(CN(C3CCC(F)(F)CC3)C2)C(=O)N1Cc1cccc(Cl)c1 was read as Pf Dd2 inh inactive.
Screening COc1ccc(-c2cn3c(n2)N(C(=O)Cn2ccnc2)CCC3)cc1 returned Pf Dd2 inh 6.3%.
O=C(NCc1ccccc1)C1(CCO)CCN(c2ncccn2)C1 (stereo not drawn) was read as Pf Dd2 inh -1.3%.
Screening c1ccc(CCc2noc(CN3CCCCC3CCn3cccn3)n2)cc1 (stereo not drawn) returned Pf Dd2 inh inactive.
CCN1CCCC1CNC(=O)Cn1nc2c(cc1=O)CCCC2 (stereo not drawn) was read as Pf Dd2 inh -2.2%.
For O=C(NCC1CC1)c1c(OCC2CC2)cc(=O)n2c1CCCCC2 the results were Pf Dd2 inh 46.4%.

Screening data (PubChem BioAssay)
